# Experimental data published in publication PMC7862700, “An all-to-all approach to the identification of sequence-specific readers for epigenetic DNA modifications on cytosine”.
# Experiments:
# Assay in all cases: DAPPL (digital affinity profiling via proximity ligation, sequencing); 10 mM Tris-HCl pH 7.5, 50 mM NaCl, 1 mM DTT, 4% glycerol, room temperature, 30 min; GST-TFs on glutathione beads, 16-mer random dsDNA library, 0.1% formaldehyde crosslink after washing; high values mean tight binding
# [1] = target: T1, FLI1 (Homo sapiens, UniProt Q01543 1-452); conditions: protein: recombinant; tags: N-terminal GST; dsDNA, one strand shown
# T1 sequence: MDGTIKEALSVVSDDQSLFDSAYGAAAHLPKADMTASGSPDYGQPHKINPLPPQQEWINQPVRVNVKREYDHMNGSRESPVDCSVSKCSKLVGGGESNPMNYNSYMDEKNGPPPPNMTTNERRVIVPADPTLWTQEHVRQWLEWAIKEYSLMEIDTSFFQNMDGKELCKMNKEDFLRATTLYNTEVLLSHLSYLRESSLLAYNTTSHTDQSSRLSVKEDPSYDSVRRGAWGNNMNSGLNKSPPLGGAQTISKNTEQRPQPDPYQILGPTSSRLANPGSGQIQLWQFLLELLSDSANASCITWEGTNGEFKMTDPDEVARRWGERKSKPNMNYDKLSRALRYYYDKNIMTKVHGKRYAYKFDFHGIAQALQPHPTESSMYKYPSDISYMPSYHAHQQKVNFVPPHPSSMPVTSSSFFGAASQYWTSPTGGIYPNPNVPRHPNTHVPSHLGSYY
# In short: (§1)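 GST fusions of human transcription factors were expressed in yeast and captured with glutathione beads. Once given DNA barcodes and pooled alongside a tag-only sample, they were incubated for 30 min at room temperature with 200 nmole of a random double-stranded 16-mer DNA library in Tris/NaCl/DTT/glycerol buffer, then washed, crosslinked (0.1% formaldehyde), proximity-ligated, PCR-amplified and sequenced on an Illumina NextSeq500. The binding signal of each hexamer is its read frequency for a factor divided by its frequency for the tag-only sample.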
# [2] = target: T2, ELK1 (Homo sapiens, UniProt P19419 1-428); conditions: protein: recombinant; tags: N-terminal GST; dsDNA, one strand shown
# T2 sequence: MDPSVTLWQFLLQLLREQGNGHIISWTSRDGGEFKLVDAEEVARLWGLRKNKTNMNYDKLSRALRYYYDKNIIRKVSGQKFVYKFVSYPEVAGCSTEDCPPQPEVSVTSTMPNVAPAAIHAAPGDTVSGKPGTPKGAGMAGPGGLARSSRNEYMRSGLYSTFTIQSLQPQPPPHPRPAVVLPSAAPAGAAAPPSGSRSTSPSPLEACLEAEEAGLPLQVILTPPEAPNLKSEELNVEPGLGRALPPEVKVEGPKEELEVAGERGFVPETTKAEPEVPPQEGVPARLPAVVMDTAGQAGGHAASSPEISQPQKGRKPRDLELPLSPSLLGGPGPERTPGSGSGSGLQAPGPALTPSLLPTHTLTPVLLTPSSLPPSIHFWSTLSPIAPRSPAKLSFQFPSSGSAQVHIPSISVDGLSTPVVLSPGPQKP
# In short: as §1
# [3] = target: T3, GABPA (Homo sapiens, UniProt Q06546 1-454); conditions: protein: recombinant; tags: N-terminal GST; dsDNA, one strand shown
# T3 sequence: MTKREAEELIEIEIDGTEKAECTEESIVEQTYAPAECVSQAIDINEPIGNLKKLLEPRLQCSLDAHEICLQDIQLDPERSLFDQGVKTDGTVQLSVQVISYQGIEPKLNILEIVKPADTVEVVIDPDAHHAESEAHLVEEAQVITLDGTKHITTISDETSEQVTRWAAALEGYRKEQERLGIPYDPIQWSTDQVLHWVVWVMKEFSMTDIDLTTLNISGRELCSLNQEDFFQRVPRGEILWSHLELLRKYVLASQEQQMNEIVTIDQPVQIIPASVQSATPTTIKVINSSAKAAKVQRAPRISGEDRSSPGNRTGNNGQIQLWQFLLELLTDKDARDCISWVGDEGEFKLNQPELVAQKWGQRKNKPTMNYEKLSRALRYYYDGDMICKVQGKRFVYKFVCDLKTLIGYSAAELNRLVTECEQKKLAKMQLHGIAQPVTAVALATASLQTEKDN
# In short: as §1
# [4] = target: T4, ERG (Homo sapiens, UniProt P11308 1-479); conditions: protein: recombinant; tags: N-terminal GST; dsDNA, one strand shown
# T4 sequence: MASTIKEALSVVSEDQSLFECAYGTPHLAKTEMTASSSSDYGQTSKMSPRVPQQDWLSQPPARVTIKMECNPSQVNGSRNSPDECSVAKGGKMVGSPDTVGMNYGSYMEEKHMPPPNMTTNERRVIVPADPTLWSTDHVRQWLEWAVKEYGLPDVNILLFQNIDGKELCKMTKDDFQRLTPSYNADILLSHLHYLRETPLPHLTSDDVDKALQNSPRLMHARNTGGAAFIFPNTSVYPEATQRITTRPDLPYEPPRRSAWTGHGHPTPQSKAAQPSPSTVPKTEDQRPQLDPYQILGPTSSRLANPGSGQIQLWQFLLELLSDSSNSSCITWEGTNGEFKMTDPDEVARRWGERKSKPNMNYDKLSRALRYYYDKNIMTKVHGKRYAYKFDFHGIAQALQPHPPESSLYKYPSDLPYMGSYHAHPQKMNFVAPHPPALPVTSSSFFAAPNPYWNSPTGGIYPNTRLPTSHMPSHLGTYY
# In short: as §1
# [5] = target: ELF1 (Homo sapiens, UniProt P32519 1-619); conditions: protein: recombinant; tags: N-terminal GST; dsDNA, one strand shown
# In short: as §1
# [6] = target: T5, EHF (Homo sapiens, UniProt Q9NZC4 1-300); conditions: protein: recombinant; tags: N-terminal GST; dsDNA, one strand shown
# T5 sequence: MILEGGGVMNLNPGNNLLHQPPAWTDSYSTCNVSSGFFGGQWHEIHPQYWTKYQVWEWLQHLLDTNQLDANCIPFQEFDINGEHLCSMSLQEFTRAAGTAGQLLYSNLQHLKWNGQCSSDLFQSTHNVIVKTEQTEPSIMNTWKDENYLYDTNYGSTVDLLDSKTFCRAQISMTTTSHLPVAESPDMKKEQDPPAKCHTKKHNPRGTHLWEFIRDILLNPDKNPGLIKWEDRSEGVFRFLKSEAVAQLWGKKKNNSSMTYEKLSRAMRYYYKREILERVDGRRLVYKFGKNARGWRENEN
# In short: as §1
# [7] = target: SPI1 (Homo sapiens, UniProt P17947 1-270); conditions: protein: recombinant; tags: N-terminal GST; dsDNA, one strand shown
# In short: as §1
# [8] = target: SPIB (Homo sapiens, UniProt Q01892 1-262); conditions: protein: recombinant; tags: N-terminal GST; dsDNA, one strand shown
# In short: as §1
# [9] = target: T6, ELK3 (Homo sapiens, UniProt P41970 1-407); conditions: protein: recombinant; tags: N-terminal GST; dsDNA, one strand shown
# T6 sequence: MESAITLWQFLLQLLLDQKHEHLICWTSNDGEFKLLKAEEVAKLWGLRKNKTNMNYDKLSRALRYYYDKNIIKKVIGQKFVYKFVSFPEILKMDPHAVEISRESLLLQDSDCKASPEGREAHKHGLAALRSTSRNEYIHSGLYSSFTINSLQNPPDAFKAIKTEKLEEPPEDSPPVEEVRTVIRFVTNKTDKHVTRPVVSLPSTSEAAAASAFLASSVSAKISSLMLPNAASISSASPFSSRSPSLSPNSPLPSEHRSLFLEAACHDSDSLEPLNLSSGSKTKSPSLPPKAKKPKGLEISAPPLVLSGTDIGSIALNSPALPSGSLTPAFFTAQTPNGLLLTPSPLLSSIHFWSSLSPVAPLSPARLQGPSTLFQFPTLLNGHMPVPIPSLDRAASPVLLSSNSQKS
# In short: as §1
# [10] = target: T7, FEV (Homo sapiens, UniProt Q99581 1-238); conditions: protein: recombinant; tags: N-terminal GST; dsDNA, one strand shown
# T7 sequence: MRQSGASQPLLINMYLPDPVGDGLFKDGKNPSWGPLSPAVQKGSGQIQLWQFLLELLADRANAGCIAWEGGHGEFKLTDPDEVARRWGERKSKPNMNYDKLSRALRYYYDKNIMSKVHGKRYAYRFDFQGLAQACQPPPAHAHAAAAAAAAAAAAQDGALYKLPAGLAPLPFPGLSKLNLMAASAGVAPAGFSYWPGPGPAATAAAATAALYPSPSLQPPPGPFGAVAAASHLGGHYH
# In short: as §1
# [11] = target: ETV5 (Homo sapiens, UniProt P41161 1-510); conditions: protein: recombinant; tags: N-terminal GST; dsDNA, one strand shown
# In short: as §1
# [12] = target: HSF1 (Homo sapiens, UniProt Q00613 1-529); conditions: protein: recombinant; tags: N-terminal GST; chain copies: 3; dsDNA, one strand shown
# In short: as §1
# [13] = target: T8, SPIC (Homo sapiens, UniProt Q8N5J4 1-248); conditions: protein: recombinant; tags: N-terminal GST; dsDNA, one strand shown
# T8 sequence: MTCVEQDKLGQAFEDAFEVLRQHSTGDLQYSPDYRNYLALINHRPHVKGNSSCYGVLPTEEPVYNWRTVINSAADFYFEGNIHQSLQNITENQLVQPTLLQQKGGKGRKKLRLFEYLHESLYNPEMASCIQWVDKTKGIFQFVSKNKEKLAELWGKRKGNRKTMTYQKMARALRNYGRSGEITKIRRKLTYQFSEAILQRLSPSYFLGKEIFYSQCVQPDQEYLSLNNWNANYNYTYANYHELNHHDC
# In short: as §1
# [14] = target: ELF4 (Homo sapiens, UniProt Q99607 1-663); conditions: protein: recombinant; tags: N-terminal GST; dsDNA, one strand shown
# In short: as §1
# [15] = target: T9, ELK4 (Homo sapiens, UniProt P28324-2 1-405); conditions: protein: recombinant; tags: N-terminal GST; dsDNA, one strand shown
# T9 sequence: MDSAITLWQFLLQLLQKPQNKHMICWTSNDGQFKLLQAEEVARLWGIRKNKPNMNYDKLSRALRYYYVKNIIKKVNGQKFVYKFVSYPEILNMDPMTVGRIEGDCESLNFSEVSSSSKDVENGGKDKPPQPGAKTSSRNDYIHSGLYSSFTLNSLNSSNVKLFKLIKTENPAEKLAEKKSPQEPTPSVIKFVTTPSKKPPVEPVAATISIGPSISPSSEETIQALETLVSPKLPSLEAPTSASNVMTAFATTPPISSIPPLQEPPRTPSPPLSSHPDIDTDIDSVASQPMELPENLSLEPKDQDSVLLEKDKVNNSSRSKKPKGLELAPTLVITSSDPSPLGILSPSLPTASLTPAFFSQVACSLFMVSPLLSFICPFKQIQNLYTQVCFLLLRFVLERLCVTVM
# In short: as §1
# [16] = target: T10, ETV2 (Homo sapiens, UniProt O00321 1-342); conditions: protein: recombinant; tags: N-terminal GST; dsDNA, one strand shown
# T10 sequence: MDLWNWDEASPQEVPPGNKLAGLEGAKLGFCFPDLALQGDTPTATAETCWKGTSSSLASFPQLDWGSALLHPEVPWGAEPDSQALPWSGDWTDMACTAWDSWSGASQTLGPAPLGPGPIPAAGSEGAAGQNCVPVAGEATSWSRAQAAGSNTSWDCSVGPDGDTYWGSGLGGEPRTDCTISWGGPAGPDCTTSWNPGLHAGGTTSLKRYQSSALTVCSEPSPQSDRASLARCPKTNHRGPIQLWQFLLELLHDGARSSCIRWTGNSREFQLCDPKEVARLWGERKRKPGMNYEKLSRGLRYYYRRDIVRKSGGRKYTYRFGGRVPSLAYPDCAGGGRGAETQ
# In short: as §1
# [17] = target: T11, ELF3 (Homo sapiens, UniProt P78545 1-371); conditions: protein: recombinant; tags: N-terminal GST; dsDNA, one strand shown
# T11 sequence: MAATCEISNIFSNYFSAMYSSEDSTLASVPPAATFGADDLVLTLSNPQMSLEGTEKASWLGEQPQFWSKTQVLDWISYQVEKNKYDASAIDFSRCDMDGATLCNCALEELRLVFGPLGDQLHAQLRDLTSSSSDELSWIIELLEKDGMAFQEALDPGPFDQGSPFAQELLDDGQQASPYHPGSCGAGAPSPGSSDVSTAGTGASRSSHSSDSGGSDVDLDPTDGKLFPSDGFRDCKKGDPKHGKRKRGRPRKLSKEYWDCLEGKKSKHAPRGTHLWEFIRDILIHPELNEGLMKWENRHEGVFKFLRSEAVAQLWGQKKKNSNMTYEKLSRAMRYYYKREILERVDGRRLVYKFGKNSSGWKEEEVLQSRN
# In short: as §1
# [18] = target: CRX (Homo sapiens, UniProt O43186 1-299); conditions: protein: recombinant; tags: N-terminal GST; dsDNA, one strand shown
# In short: as §1
# [19] = target: ETV1 (Homo sapiens, UniProt P50549 1-477); conditions: protein: recombinant; tags: N-terminal GST; dsDNA, one strand shown
# In short: as §1
# SPIB, sequence (Q01892 whole entry): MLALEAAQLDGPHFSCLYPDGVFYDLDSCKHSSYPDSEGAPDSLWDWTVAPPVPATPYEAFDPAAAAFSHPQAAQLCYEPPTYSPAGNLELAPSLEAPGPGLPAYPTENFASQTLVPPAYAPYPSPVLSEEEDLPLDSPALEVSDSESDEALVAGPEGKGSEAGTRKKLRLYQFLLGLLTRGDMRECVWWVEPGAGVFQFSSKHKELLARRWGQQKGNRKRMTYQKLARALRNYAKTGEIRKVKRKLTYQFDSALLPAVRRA
# ELF1, sequence (P32519 whole entry): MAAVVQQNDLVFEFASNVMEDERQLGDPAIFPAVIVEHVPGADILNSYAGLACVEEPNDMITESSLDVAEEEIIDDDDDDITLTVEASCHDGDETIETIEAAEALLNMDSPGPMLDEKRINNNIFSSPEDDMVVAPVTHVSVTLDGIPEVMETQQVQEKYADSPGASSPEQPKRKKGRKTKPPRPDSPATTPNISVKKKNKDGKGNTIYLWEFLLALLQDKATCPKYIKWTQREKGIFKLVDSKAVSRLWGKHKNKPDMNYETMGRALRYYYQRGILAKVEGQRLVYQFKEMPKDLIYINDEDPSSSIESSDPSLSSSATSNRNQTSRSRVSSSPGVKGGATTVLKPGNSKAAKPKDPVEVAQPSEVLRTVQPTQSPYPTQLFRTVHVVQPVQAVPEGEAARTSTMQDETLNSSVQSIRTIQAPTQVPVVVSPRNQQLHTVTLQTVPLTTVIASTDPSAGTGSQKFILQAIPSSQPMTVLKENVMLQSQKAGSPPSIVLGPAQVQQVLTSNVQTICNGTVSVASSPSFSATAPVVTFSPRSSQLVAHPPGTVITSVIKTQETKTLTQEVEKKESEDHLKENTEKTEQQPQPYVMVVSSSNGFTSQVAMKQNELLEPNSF
# ELF4, sequence (Q99607 whole entry): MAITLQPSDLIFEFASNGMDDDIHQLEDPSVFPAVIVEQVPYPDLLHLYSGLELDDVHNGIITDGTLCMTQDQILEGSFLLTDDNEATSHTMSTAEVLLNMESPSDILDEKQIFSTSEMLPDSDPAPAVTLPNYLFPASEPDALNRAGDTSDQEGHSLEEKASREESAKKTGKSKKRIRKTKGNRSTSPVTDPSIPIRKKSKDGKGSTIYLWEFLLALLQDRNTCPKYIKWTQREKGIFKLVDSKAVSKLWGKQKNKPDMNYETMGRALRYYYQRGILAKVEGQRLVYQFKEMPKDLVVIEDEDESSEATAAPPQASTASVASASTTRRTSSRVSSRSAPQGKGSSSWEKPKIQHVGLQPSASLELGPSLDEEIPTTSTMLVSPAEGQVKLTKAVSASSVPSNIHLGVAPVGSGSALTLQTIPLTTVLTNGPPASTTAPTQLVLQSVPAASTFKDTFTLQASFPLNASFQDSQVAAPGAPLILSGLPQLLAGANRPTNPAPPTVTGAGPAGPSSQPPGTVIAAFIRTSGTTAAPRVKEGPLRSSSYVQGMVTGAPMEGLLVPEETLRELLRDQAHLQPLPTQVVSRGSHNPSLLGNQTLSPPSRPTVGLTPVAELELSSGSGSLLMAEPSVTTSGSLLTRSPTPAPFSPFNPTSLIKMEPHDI
# HSF1, sequence (Q00613 whole entry): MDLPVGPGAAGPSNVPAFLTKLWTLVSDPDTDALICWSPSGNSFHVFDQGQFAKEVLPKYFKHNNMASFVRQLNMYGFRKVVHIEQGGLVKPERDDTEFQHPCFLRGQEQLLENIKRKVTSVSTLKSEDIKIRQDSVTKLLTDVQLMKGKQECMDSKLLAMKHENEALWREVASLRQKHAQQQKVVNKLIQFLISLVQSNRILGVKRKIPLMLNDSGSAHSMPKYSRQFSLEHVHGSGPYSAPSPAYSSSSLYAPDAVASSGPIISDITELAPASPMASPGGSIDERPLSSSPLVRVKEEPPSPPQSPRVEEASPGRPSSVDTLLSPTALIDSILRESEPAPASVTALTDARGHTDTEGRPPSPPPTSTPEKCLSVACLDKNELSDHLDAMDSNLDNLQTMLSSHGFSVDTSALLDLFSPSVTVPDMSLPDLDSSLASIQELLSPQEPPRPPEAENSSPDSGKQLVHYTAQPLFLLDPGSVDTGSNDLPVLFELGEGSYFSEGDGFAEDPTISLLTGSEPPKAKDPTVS
# ETV5, sequence (P41161 whole entry): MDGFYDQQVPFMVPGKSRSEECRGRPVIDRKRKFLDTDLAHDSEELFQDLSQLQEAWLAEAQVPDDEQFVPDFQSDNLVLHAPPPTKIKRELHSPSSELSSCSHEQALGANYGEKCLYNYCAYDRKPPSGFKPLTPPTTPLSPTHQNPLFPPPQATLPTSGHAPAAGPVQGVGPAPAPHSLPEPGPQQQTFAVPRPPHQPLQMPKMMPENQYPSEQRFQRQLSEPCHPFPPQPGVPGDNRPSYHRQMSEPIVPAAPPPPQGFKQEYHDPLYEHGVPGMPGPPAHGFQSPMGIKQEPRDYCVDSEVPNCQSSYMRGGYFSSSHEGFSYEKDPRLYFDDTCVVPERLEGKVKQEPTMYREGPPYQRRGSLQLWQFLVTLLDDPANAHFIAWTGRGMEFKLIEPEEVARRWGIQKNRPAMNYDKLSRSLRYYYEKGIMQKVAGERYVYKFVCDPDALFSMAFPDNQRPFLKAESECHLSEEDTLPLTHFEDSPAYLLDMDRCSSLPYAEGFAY
# ETV1, sequence (P50549 whole entry): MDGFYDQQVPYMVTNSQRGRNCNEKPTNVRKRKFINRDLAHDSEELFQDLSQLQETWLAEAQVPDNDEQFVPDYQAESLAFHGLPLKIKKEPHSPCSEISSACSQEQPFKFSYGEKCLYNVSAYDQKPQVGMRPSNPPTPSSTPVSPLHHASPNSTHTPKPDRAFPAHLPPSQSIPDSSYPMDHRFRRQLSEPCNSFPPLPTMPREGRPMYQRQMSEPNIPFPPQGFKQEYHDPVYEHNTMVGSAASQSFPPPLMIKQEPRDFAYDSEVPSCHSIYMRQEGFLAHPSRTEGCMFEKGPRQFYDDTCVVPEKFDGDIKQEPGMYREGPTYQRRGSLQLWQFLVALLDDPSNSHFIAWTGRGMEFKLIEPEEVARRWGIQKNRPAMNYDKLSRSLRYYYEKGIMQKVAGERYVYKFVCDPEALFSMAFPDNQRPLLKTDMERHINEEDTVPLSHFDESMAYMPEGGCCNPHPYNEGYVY
# CRX, sequence (O43186 whole entry): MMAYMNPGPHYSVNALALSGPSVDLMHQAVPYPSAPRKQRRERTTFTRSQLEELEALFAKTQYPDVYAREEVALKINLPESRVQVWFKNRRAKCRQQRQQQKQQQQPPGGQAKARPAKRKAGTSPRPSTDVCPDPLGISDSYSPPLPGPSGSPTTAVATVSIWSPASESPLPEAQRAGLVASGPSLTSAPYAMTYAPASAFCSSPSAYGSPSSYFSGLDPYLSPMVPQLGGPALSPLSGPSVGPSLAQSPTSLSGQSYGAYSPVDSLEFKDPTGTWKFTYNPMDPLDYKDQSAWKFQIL
sequence,measurement,setting,value
AATTGG,binding signal,[1],"1.38 fold enrichment (6-mer frequency, TF over GST control)"
same,binding signal,[2],"1.36 fold enrichment (6-mer frequency, TF over GST control)"
same,binding signal,[3],"1.31 fold enrichment (6-mer frequency, TF over GST control)"
same,binding signal,[4],"1.34 fold enrichment (6-mer frequency, TF over GST control)"
same,binding signal,[5],"1.33 fold enrichment (6-mer frequency, TF over GST control)"
same,binding signal,[6],"1.42 fold enrichment (6-mer frequency, TF over GST control)"
same,binding signal,[7],"1.4 fold enrichment (6-mer frequency, TF over GST control)"
same,binding signal,[8],"1.42 fold enrichment (6-mer frequency, TF over GST control)"
same,binding signal,[9],"1.48 fold enrichment (6-mer frequency, TF over GST control)"
same,binding signal,[10],"1.43 fold enrichment (6-mer frequency, TF over GST control)"
same,binding signal,[11],"1.4 fold enrichment (6-mer frequency, TF over GST control)"
same,binding signal,[12],"1.2 fold enrichment (6-mer frequency, TF over GST control)"
same,binding signal,[13],"1.26 fold enrichment (6-mer frequency, TF over GST control)"
same,binding signal,[14],"1.38 fold enrichment (6-mer frequency, TF over GST control)"
same,binding signal,[15],"1.16 fold enrichment (6-mer frequency, TF over GST control)"
same,binding signal,[16],"1.2 fold enrichment (6-mer frequency, TF over GST control)"
same,binding signal,[17],"1.35 fold enrichment (6-mer frequency, TF over GST control)"
same,binding signal,[18],"1.23 fold enrichment (6-mer frequency, TF over GST control)"
same,binding signal,[19],"1.39 fold enrichment (6-mer frequency, TF over GST control)"
